Experimental findings from PubChem BioAssay (Tox21) are described below.

Values joined by “and” are separate entries in the source; they are usually repeats but may differ in a detail not shown here. Equal entries are not always repeated. Results filed as inconclusive are left out. A structure can be active in one record and inactive in another. Active and inactive are the calls of the source. Calls come from the whole dose curve; as a rule, active = well fitted curve in the direction sought with a large enough effect in the repeat runs; inconclusive = weak or mixed curves; inactive = no such curve, though single readings can be large; an effect the other way counts as inactive or inconclusive.
% is set by controls: 0 for no effect and ±100 for the full control effect; potency is the fitted concentration of half-maximal effect.

Chain of Aryl hydrocarbon receptor (Homo sapiens) (P35869 whole entry, looked up): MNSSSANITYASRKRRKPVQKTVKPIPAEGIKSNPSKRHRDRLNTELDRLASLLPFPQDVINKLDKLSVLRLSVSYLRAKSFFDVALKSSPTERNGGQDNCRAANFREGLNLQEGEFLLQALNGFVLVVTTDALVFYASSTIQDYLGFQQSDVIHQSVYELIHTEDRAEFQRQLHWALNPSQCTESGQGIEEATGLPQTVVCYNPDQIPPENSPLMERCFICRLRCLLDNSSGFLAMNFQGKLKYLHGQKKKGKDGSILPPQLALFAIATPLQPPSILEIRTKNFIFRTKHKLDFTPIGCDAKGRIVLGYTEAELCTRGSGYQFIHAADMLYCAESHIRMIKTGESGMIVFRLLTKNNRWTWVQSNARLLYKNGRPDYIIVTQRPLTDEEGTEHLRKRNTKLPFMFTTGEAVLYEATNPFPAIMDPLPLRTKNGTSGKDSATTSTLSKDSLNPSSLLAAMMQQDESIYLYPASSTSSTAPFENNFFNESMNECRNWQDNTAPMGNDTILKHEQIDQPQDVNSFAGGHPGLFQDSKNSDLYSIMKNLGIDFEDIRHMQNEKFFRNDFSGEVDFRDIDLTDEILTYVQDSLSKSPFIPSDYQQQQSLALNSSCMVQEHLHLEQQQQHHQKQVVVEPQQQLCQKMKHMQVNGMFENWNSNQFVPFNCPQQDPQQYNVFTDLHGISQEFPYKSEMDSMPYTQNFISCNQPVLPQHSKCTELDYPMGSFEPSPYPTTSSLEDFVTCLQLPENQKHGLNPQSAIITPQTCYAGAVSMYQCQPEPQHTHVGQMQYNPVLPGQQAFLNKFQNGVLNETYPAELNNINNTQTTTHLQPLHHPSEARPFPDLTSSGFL

System in the first test: not listed separately
In words: qHTS assay to identify aromatase inhibitors - cell viability counter screen (AID 743084).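 Note: cells stimulated with testosterone during compound exposure; nearly all actives have a fitted effect of over 55% in size.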 The conditions noted are these: MCF-7 aro ERE viability, CellTiter-Fluor, 24 h; series mostly up to 70.3 µM; activity change, negative = cytotoxicity: at the top concentration.
Take `O=C(Cl)OCCOCCOC(=O)Cl`: the “activity change, negative = cytotoxicity” value is 3.93% (inactive).
Take `Nc1cccc2ccccc12`: the Potency entry is “inactive”.
Take `c1ccc2c(c1)-c1cccc3cccc-2c13`: the Potency entry was “inactive”.
Turning to `CCC1(CCC(C)C)C(=O)NC(=O)NC1=O`, the “activity change, negative = cytotoxicity” value was -4.61% (inactive).
Turning to `O=C1NC(=O)C(=O)C(=O)N1`, the “activity change, negative = cytotoxicity” value was 5.1% [at 95 µM] (inactive).
For the molecule `Clc1ccc(Cl)c(Cl)c1`, the Potency entry was “inactive”.
Still for that read-out and setting: to `[Cl-].[Cl-].[Hg+2]` belongs 10.6 µM (active) and 1.08 µM (active) and 12.2 µM (active).
Turning to `CN1CC[C@]23c4c5ccc(O)c4O[C@H]2[C@@H](O)C=C[C@H]3[C@H]1C5`, the “activity change, negative = cytotoxicity” value was -0.49% (inactive).
On to `COc1ccc(C(=O)c2c(C)n(CCN3CCOCC3)c3ccccc23)cc1`, for which the “activity change, negative = cytotoxicity” value is -11.7% (inactive).
For the molecule `O=C1c2ccccc2C(=O)N1SC(Cl)(Cl)Cl`, the Potency is 1.22 µM (active).
As for `O=C(O)c1cc(I)cc(I)c1I`, the “activity change, negative = cytotoxicity” value was 13% [at 95 µM] (inactive).
With `CCCCNC(=O)OCC#CI`, the Potency is 6.08 µM (active) and 17.2 µM (active).
As to `CCC1(C2=NCCN2)Cc2ccccc2O1` (centres undefined), the “activity change, negative = cytotoxicity” value is 0.824% (inactive).
Still for that read-out and setting: as for `O=C(O)C(Cl)(Cl)Br`, the figure is 11.6% [at 95 µM] (inactive).
`C[CH2][Hg][S]c1ccccc1C(=O)O`: the Potency was 5.96 µM (active) and 1.09 µM (active).
With `CCCCCCCCn1sccc1=O`, the Potency was 12.2 µM (active) and 40.4 µM (active).
`CC1(C)[C@H](C(=O)O[C@H](C#N)c2cccc(Oc3ccccc3)c2)[C@@H]1C=C(Br)Br`: the “activity change, negative = cytotoxicity” value is 13.2% [at 95 µM] (inactive).
As to `CCCCCCCCCCCCN=C(N)N`, the activity change, negative = cytotoxicity is -14.3% [at 3.79 µM] (inactive).
For the molecule `CCCCCCCCP(=O)(O)O`, the “activity change, negative = cytotoxicity” value was -3.47% (inactive).
For the molecule `CN1C[C@H](C(=O)N[C@]2(C)O[C@@]3(O)[C@@H]4CCCN4C(=O)[C@H](Cc4ccccc4)N3C2=O)C=C2c3cccc4[nH]cc(c34)C[C@H]21`, the “activity change, negative = cytotoxicity” value is -19.4% [at 32.5 µM] (inactive).
Same read-out and setting: to `CNC(=O)Oc1cccc(N=CN(C)C)c1` belongs 0.836% (inactive).
Same read-out and setting: to `O=C(O)C(O)C(O)C(=O)O` (centres undefined) belongs 6.56% (inactive); to `C=CCc1ccc(OC(=O)Cc2ccccc2)c(OC)c1`, 7.32% (inactive).
Turning to `Cc1ncc(C[n+]2csc(CCO)c2C)c(N)n1`, the “activity change, negative = cytotoxicity” value was -2.5% (inactive).
Consider `O=C1CC[C@@]2(O)[C@H]3Cc4ccc(O)c5c4[C@@]2(CCN3CC2CC2)[C@H]1O5`, for which the “activity change, negative = cytotoxicity” value was 9.83% (inactive).
`C[C@]12CC[C@H]3[C@@H](CCC4=CC(=O)CC[C@@H]43)[C@@H]1CC[C@@H]2OC(=O)CCc1ccccc1`: the “activity change, negative = cytotoxicity” value was 8.48% (inactive).
Regarding `O=C(O)COc1cc(Cl)c(Cl)cc1Cl`, the Potency entry is “inactive”.
Turning to `CCCN(CCOc1c(Cl)cc(Cl)cc1Cl)C(=O)n1ccnc1`, the “activity change, negative = cytotoxicity” value is -4.34% (inactive).
Regarding `CN(C)C(=O)Nc1cccc(OC(=O)NC(C)(C)C)c1`, the “activity change, negative = cytotoxicity” value is 0.656% (inactive).
As for `O=[N+]([O-])/C=C/c1ccccc1`, the Potency was 31.1 µM (active) and 54.5 µM (active).
On to `CC(C)(C)CC(C)(C)c1ccc(O)cc1`, for which the Potency result is “inactive and 30.6 µM (active)”.
For the molecule `Nc1ccccc1C(=O)OCCc1ccccc1`, the “activity change, negative = cytotoxicity” value was -27.2% (inactive).
As for `CC(C)CCCCCCCOC(=O)c1ccccc1C(=O)OCCCCCCCC(C)C`, the “activity change, negative = cytotoxicity” value was 13.3% (inactive).
On the same count and under the same terms, as for `COC1=CC(=O)O[C@@H](/C=C/c2ccc3c(c2)OCO3)C1`, the figure is 22.8% (inactive).
Consider `CC(C)[C@@H](C(=O)O[C@@H](C#N)c1cccc(Oc2ccccc2)c1)c1ccc(Cl)cc1`, for which the “activity change, negative = cytotoxicity” value was 11.8% [at 95 µM] (inactive).

A further test has as its target Aryl hydrocarbon receptor (Homo sapiens) (UniProt P35869). In words: qHTS assay to identify small molecule that activate the aryl hydrocarbon receptor (AhR) signaling pathway (AID 743085).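 For activation: HG2L7.5c1 human HepG2 liver cells with stably integrated DRE-driven firefly reporter.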 Note: nearly all actives have a fitted effect of over 15% in size. The following applies: HepG2 AhR-luc (HG2L7.5c1), luciferase, 24 h; series mostly up to 70.3 µM; activation: at the top concentration. The method in brief: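 HepG2 cells (HG2L7.5c1) stably carrying a firefly luciferase reporter driven by 20 dioxin responsive elements were exposed to compound for 24 h at 37C after a 5 h settling period; luminescence rise (ONE-Glo) indicated activation.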
On the technique in general: Quantitative high-throughput screening tests each substance at several concentrations.
For the molecule `O=C(Cl)OCCOCCOC(=O)Cl`, the “activation” value was 1.89% (inactive).
Take `Nc1cccc2ccccc12`: the Potency is 27.5 µM (active) and 27.3 µM (active).
In the case of `CCC1(CCC(C)C)C(=O)NC(=O)NC1=O`, the “activation” value is 4.04% (inactive).
Same read-out and setting: as for `O=C1NC(=O)C(=O)C(=O)N1`, the figure is -1.14% [at 95 µM] (inactive).
Take `CN1CC[C@]23c4c5ccc(O)c4O[C@H]2[C@@H](O)C=C[C@H]3[C@H]1C5`: the “activation” value is -3.55% (inactive).
`O=C1c2ccccc2C(=O)N1SC(Cl)(Cl)Cl`: the Potency result was “inactive”.
Turning to `O=C(O)c1cc(I)cc(I)c1I`, the “activation” value was -0.45% [at 95 µM] (inactive).
With `CCCCNC(=O)OCC#CI`, the Potency entry was “inactive”.
Regarding `C[CH2][Hg][S]c1ccccc1C(=O)O`, the Potency entry was “inactive”.
Same read-out and setting: to `CCCCCCCCn1sccc1=O` belongs “inactive”; to `CC1(C)[C@H](C(=O)O[C@H](C#N)c2cccc(Oc3ccccc3)c2)[C@@H]1C=C(Br)Br`, “inactive”.
Consider `Cc1ncc(C[n+]2csc(CCO)c2C)c(N)n1`, for which the Potency entry was “inactive”.
As for `C[C@]12CC[C@H]3[C@@H](CCC4=CC(=O)CC[C@@H]43)[C@@H]1CC[C@@H]2OC(=O)CCc1ccccc1`, the “activation” value was 0.598% (inactive).
With `O=C(O)COc1cc(Cl)c(Cl)cc1Cl`, the Potency entry is “inactive”.
With `CN(C)C(=O)Nc1cccc(OC(=O)NC(C)(C)C)c1`, the “activation” value was 6.52% (inactive).
As for `Nc1ccccc1C(=O)OCCc1ccccc1`, the Potency is 30.6 µM (active).
With `CC(C)CCCCCCCOC(=O)c1ccccc1C(=O)OCCCCCCCC(C)C`, the “activation” value is -0.757% (inactive).

System in the next test: not listed separately
In words: qHTS assay to identify small molecule that activate the aryl hydrocarbon receptor (AhR) signaling pathway - cell viability counter screen (AID 743086).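 For viability change, negative = cytotoxic: HepG2 liver cells carrying the AhR DRE luciferase reporter.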 Note: nearly all actives have a fitted effect of over 45% in size. The conditions noted are these: HepG2-AhR-luc viability, CellTiter-Fluor, 24 h; series mostly up to 70.3 µM; viability change, negative = cytotoxic: at the top concentration. In a few lines:
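HepG2-AhR-luc (HG2L7.5c1) cells, 4000/well, treated 24 h at 37 C with compound; viability measured as CellTiter-Fluor fluorescence after 30 min in the same wells as the luciferase read.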
As for `O=C(Cl)OCCOCCOC(=O)Cl`, the “viability change, negative = cytotoxic” value is 10.4% (inactive).
With `Nc1cccc2ccccc12`, the Potency entry is “inactive”.
The same measure, in the same setting: to `c1ccc2c(c1)-c1cccc3cccc-2c13` belongs “inactive”.
With `CCC1(CCC(C)C)C(=O)NC(=O)NC1=O`, the “viability change, negative = cytotoxic” value is -0.284% (inactive).
On the same count and under the same terms, as for `O=C1NC(=O)C(=O)C(=O)N1`, the figure is -1.89% [at 95 µM] (inactive).
In the case of `Clc1ccc(Cl)c(Cl)c1`, the Potency result was “inactive”.
Regarding `[Cl-].[Cl-].[Hg+2]`, the Potency is 6.08 µM (active) and 54.5 µM (active).
`CN1CC[C@]23c4c5ccc(O)c4O[C@H]2[C@@H](O)C=C[C@H]3[C@H]1C5`: the “viability change, negative = cytotoxic” value was 1.87% (inactive).
Same read-out and setting: to `COc1ccc(C(=O)c2c(C)n(CCN3CCOCC3)c3ccccc23)cc1` belongs -29.5% (inactive).
Consider `O=C1c2ccccc2C(=O)N1SC(Cl)(Cl)Cl`, for which the Potency result was “inactive”.
Turning to `O=C(O)c1cc(I)cc(I)c1I`, the “viability change, negative = cytotoxic” value is 23.7% [at 95 µM] (inactive).
The same measure, in the same setting: as for `CCCCNC(=O)OCC#CI`, the figure is -17.1% (inactive); as for `CCC1(C2=NCCN2)Cc2ccccc2O1` (centres undefined), 8.37% (inactive).
The same measure, in the same setting: to `O=C(O)C(Cl)(Cl)Br` belongs 6.42% [at 95 µM] (inactive); to `CCC1CCC(=O)O1` (centres undefined), 1.04% [at 95 µM] (inactive).
As to `C[CH2][Hg][S]c1ccccc1C(=O)O`, the Potency is 16.8 µM (active) and 6.86 µM (active).
`CCCCCCCCn1sccc1=O`: the “viability change, negative = cytotoxic” value is -28.7% (inactive).
For the molecule `CC1(C)[C@H](C(=O)O[C@H](C#N)c2cccc(Oc3ccccc3)c2)[C@@H]1C=C(Br)Br`, the Potency entry was “inactive”.
Consider `CCCCCCCCCCCCN=C(N)N`, for which the viability change, negative = cytotoxic was -4.27% [at 3.79 µM] (inactive).
Turning to `CCCCCCCCP(=O)(O)O`, the “viability change, negative = cytotoxic” value is 25.1% (inactive).
In the case of `CN1C[C@H](C(=O)N[C@]2(C)O[C@@]3(O)[C@@H]4CCCN4C(=O)[C@H](Cc4ccccc4)N3C2=O)C=C2c3cccc4[nH]cc(c34)C[C@H]21`, the Potency was 21.8 µM (active) and inactive.
For the molecule `CNC(=O)Oc1cccc(N=CN(C)C)c1`, the “viability change, negative = cytotoxic” value is 2.73% (inactive).
With `O=C(O)C(O)C(O)C(=O)O` (centres undefined), the “viability change, negative = cytotoxic” value was 12.2% (inactive).
On the same count and under the same terms, as for `C=CCc1ccc(OC(=O)Cc2ccccc2)c(OC)c1`, the figure is 24.6% (inactive).
In the case of `Cc1ncc(C[n+]2csc(CCO)c2C)c(N)n1`, the Potency entry was “inactive”.
On to `O=C1CC[C@@]2(O)[C@H]3Cc4ccc(O)c5c4[C@@]2(CCN3CC2CC2)[C@H]1O5`, for which the “viability change, negative = cytotoxic” value was 2.14% (inactive).
Same read-out and setting: as for `C[C@]12CC[C@H]3[C@@H](CCC4=CC(=O)CC[C@@H]43)[C@@H]1CC[C@@H]2OC(=O)CCc1ccccc1`, the figure is 0.326% (inactive).
On to `O=C(O)COc1cc(Cl)c(Cl)cc1Cl`, for which the Potency result is “inactive”.
For `CCCN(CCOc1c(Cl)cc(Cl)cc1Cl)C(=O)n1ccnc1`, the “viability change, negative = cytotoxic” value was -0.865% [at 95 µM] (inactive).
Same read-out and setting: as for `CN(C)C(=O)Nc1cccc(OC(=O)NC(C)(C)C)c1`, the figure is -0.475% (inactive).
As for `O=[N+]([O-])/C=C/c1ccccc1`, the Potency entry is “inactive”.
With `Nc1ccccc1C(=O)OCCc1ccccc1`, the Potency result is “inactive”.
`CC(C)CCCCCCCOC(=O)c1ccccc1C(=O)OCCCCCCCC(C)C`: the “viability change, negative = cytotoxic” value is 4.51% (inactive).
In the case of `O=C(O)CCCOc1ccc(Cl)cc1Cl`, the Potency entry was “inactive”.
Take `COC1=CC(=O)O[C@@H](/C=C/c2ccc3c(c2)OCO3)C1`: the “viability change, negative = cytotoxic” value was 4.93% (inactive).
`CC(C)(C)OOC(C)(C)CCC(C)(C)OOC(C)(C)C`: the “viability change, negative = cytotoxic” value was -12.2% (inactive).
For `CC(C)[C@@H](C(=O)O[C@@H](C#N)c1cccc(Oc2ccccc2)c1)c1ccc(Cl)cc1`, the Potency result was “inactive”.
